The supplement of paper PMC13380429

Assays:
[1] = test system: Vero E6 infected with SARS-CoV-2; test: morphology score (similarity to uninfected cells); higher = more like uninfected cells; conditions: 24 h
[2] = test system: Vero E6 infected with SARS-CoV-2; test: SARS-CoV-2 infection rate relative to infected DMSO; higher = more infection, active = 60 or less; conditions: 24 h

Structure (SMILES) | morphology score [1] | SARS-CoV-2 infection rate [2]
C=CCN1C[C@H](C)N([C@H](c2ccc(C(=O)N(CC)CC)cc2)c2cccc(OC)c2)C[C@H]1C (10 µM) | -0.00563 | 106% (inactive)
Cc1cc(/C=C2\SC(=O)N(c3ccccc3)C2=O)c(C)n1-c1cccnc1 (10 µM) | -0.171 | 102% (inactive)
O=C(CCc1ccc(O)cc1)c1c(O)cc(O)cc1O[C@@H]1O[C@H](CO)[C@@H](O)[C@H](O)[C@H]1O [phlorizin] (10 µM) | 0.166 | 112% (inactive)
